High-throughput results from PubChem.
NPR2 activator = human GC-B receptor activators, primary screen, HEK293 GC-B cells, cGMP TR-FRET, EC30 CNP | activation, % at 10 µM | Atrial natriuretic peptide receptor 2 (Homo sapiens), P20594 | hit rate 0.11% among 370,000 | 0% at EC30 CNP, 100% saturating CNP;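 active = activation at 10 µM reaching about 35% in either raw or pattern-adjusted values, limit read from the data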
GC-A act = GC-A stimulated cGMP production enhancers – HEK293 GC-A cells, cGMP TR-FRET, EC30 ANP, primary screen; Atrial natriuretic peptide receptor 1 (Homo sapiens), P16066; 0% at EC30 ANP, 100% saturating ANP; activation, % at 10 µM; hit rate 0.14% among 370,000; AID 1671463, 2021; in the data active = activation above about 40%
PfG6PD inh = PfG6PD enzyme inhibitors, primary screen, biochemical, fluorescence intensity, uHTS. AID 504690, 2011. inhibition, % at 20 µM. PfGluPho enzyme, NADPH resazurin-diaphorase fluorescence. hit rate 0.78% among 350,000. glucose-6-phosphate dehydrogenase-6-phosphogluconolactonase (Plasmodium falciparum 3D7);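 active = inhibition reaching at least a set limit at 20 µM in the primary screen, cut at about 59% in these data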
APOBEC3A inh = APOBEC3A ssDNA deaminase inhibitors, primary screen, selectivity assay for APOBEC3G inhibitor project, biochemical, FAM/TAMRA oligo cleavage fluorescence; inhibition, % at 20 µM; recombinant A3A, FAM/TAMRA ssDNA deamination fluorescence; hit rate 0.41% among 330,000;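 active = at least 40% inhibition at 20 µM here, with at most 30% in a related deaminase screen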
APOBEC3G inh = APOBEC3G DNA deaminase inhibitors, primary screen, biochemical, fluorescence, single-stranded DNA substrate, uHTS | recombinant A3G, ssDNA deamination FAM/TAMRA fluorescence | DNA dC->dU-editing enzyme APOBEC-3G (Homo sapiens), Q9HC16 | inhibition, % at 20 µM | hit rate 0.28% among 330,000;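 active = inhibition of at least 40% at 20 µM, with no more than 30% in the related APOBEC3A deaminase screen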
Neddyl block = inhibitors of cullin neddylation, primary screen, biochemical, TR-FRET, uHTS, NAE and Ubc12. inhibition, % at 25 µM. hit rate 0.58% among 360,000; in the data active = inhibition above about 36%
Neddyl conf = blockade of NEDD8 conjugation to cullin – biochemical, TR-FRET, single concentration, confirmation. shares compounds with Neddyl block. TR-FRET cullin neddylation biochemical assay. calls only at 25 µM. hit rate 13% among 1,800; in the data active = inhibition above about 40%;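 note: neddylation substrate is the cullin 1 ring ligase complex with SKP2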
Hits are given with their value; n = inactive; x = no result given; + = active, no number. This is a sample that favours compounds with a hit; in the whole collection about 2% have one here.

SMILES	NPR2 activator	GC-A act	PfG6PD inh	APOBEC3A inh	APOBEC3G inh	Neddyl block	Neddyl conf
COc1ccc(C(C(=O)N(C)C2CCCC2)N(Cc2ccc(F)cc2)C(=O)c2csc(N3CCOCC3)n2)cc1OC (stereo unspecified)	n	n	x	x	x	x	x
Cc1cc(NS(=O)(=O)C2CCN(C(=O)Cc3ccc(Cl)c(Cl)c3)CC2)no1	n	n	x	x	x	x	x
CSc1nnc(-c2sc3cc(C(F)(F)F)cnc3c2-c2ccccn2)n1C	n	n	n	n	n	42	n
CC(=O)N1CCN(c2ccc(NC(=O)c3ccc4c(c3)OCCO4)cc2)CC1	n	n	n	n	n	n	x
N#Cc1nc(-c2ccccc2)oc1N1CCN(C(=O)c2ccco2)CC1	n	n	n	n	n	42	n
CCCOc1ccc(-c2nc(C#N)c(N3CCc4ccccc4C3)o2)cc1	n	n	n	n	n	49	n
Cc1ccn2cc(-c3cccc(NS(C)(=O)=O)c3)nc2c1	n	n	n	n	n	43.6	n
CC(C)(C)C1c2[nH]c3ccccc3c2CCN1Cc1cccc(OCCO)c1 (stereo unspecified)	n	n	n	n	n	52.1	n
N#Cc1nc(NCC(F)F)nc(Nc2cc(F)cc(F)c2)n1	39.5	44.5	n	n	n	n	x
Clc1ccc(N=c2ssnc2Cl)cc1	n	n	n	n	76.3	n	x
O=C1OCCC1Sc1nc2cc(Cl)ccc2s1 (stereo unspecified)	54	n	n	n	n	n	x
CN(C(=O)COC(=O)c1ccc(-c2ccc(O)cc2)cc1)C1CCS(=O)(=O)C1 (stereo unspecified)	n	n	n	n	n	38.5	n
Cn1c(-c2sc3cc(C(F)(F)F)cnc3c2-c2ccccn2)n[nH]c1=S	n	n	n	n	n	n	x
COc1cc(/C=C2\SC(N)=NC2=O)cc(OC)c1	n	n	n	n	n	n	x
COc1cc(-c2nc3cnccn3c2Nc2ccc3c(c2)OCCO3)ccc1O	n	n	n	n	n	n	x
Cc1ccc2nc(N3CCN(C)CC3)c(C#N)cc2c1	n	n	n	n	n	40.2	n
COc1ccc(N2CCc3c(C)nc4c(OC)cc(OC)cc4c32)c(OC)c1	n	n	n	n	n	41.4	n
CCCSc1cc(NCCOC(=O)CCC)c([N+](=O)[O-])c2nonc12	n	n	n	n	n	n	x
CCOC(=O)c1cc2c(=O)n3ccccc3nc2n(C(C)C)c1=NC(=O)c1ccncc1	n	n	n	n	n	67.3	+
COc1ccc(/C=N/Nc2nncc3ccccc23)cc1	n	n	n	n	n	n	x
CC1(C)Cc2c(sc3nc(-c4ccccc4)n(N)c(=O)c23)CO1	n	n	n	n	n	n	x
Cc1nc2cc(F)ccc2n1C1CCN(C(=O)c2c(F)cccc2F)CC1	n	n	n	n	n	45	n
Cc1ccc(NC(=O)c2ccc(OC(=S)N3CCOCC3)cc2)cc1	n	n	n	n	n	40.3	n
COc1cc(/C=C/C2=NNC(=O)CC2)cc(OC)c1OC	n	n	n	n	n	41	n
O=C(NCCc1ccccc1)OCc1cn(Cc2cccc(Cl)c2)nn1	n	n	x	x	x	x	x
SMILES	NPR2 activator	GC-A act	PfG6PD inh	APOBEC3A inh	APOBEC3G inh	Neddyl block	Neddyl conf
CN1CCN(/C=N/c2sc3c(c2C#N)CCCCC3)CC1	n	n	n	n	n	n	x
CCN(CC)c1ccc2c(O)cc(=O)oc2c1	n	n	n	n	n	41	n
CCc1n[nH]c(=S)n1/N=C/c1c(C)nn(-c2ccccc2)c1Cl	n	n	n	n	n	n	x
O=C(C1CCCN1S(=O)(=O)c1cccc2ccccc12)N1CCN(c2ccccc2)CC1 (stereo unspecified)	n	n	x	x	x	x	x
Clc1nssc1=Nc1ccccc1	x	x	77.2	x	x	n	x
O=C(N/N=C/c1cccn1-c1ccc(O)cc1)c1cccc2ccccc12	n	n	n	n	n	45.5	n
COc1ccc2oc(C(=O)OCC(=O)NCc3ccc(OC)c(OC)c3)c(C)c2c1	n	n	n	n	n	43.2	n
NC(=O)C1CCN(CC(=O)Nc2ccccc2Sc2ccccc2)CC1	n	n	n	n	n	n	x
CCOC(=O)Cc1csc(NC(=O)/C=C/c2ccc(Cl)cc2)n1	n	n	n	n	n	38	n
COc1ccc(S(=O)(=O)N(CC(=O)O)c2ccccn2)cc1	n	n	n	n	n	40	n
CCCC(C(=O)Nc1ccc2c(C)cc(=O)oc2c1)c1ccccc1 (stereo unspecified)	n	n	n	n	n	41.7	n
Cc1cc(/C=N/NC(=O)c2ccncc2)c(C)n1-c1ccccc1	n	n	n	n	n	n	x
COc1ccccc1/C=C/C=N/NC(=O)c1ccccn1	n	n	n	n	n	n	x
COc1ccc2oc(C(=O)OCC(=O)N(Cc3ccccc3)C(C)C)c(C)c2c1	n	n	n	n	n	43.9	n
CC(C)(C)NC(=O)c1cc(-c2ccc3c(c2)OCO3)nc2ccccc12	n	n	n	n	n	45.9	n
COC(=O)CN1C(=O)N/C(=C/c2ccc(C)o2)C1=O	n	n	n	n	n	n	x
C=CCN1C(=O)C2(NNc3ccccc3O2)c2ccccc21 (stereo unspecified)	n	n	n	n	n	n	x
Cc1cc(=O)oc2ccc(OC(C)C(=O)O)cc12 (stereo unspecified)	n	n	n	n	n	45.6	n
CCc1ccc(C2C(C#N)=C(N)Oc3cc(N)ccc32)cc1 (stereo unspecified)	n	n	n	n	n	44	n
CCOC(=O)c1sc(=S)n(-c2ccc(F)c(F)c2)c1N	n	n	n	n	n	n	x
